# Bioassay records (PubChem)
# CYP2C9 activ – human CYP2C9 activators, primary screen, biochemical, luminescence. recombinant CYP2C9, luciferin-H conversion; stronger effect = higher value; factor 1 = untreated enzyme, 0 = blocked. activation factor at 5 µM. hit rate 1.4% among 96,000;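 active = activation factor of 2 or more for CYP2C9 at a 5 µM dose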;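 note: 0 = sulfaphenazole-blocked wells and 1 = vehicle-only wells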
# CYP2C19 act – human CYP2C19 activators, primary screen, biochemical, luminescence | Cytochrome P450 2C19 (Homo sapiens), P33261 | recombinant CYP2C19, luciferin-H EGE luminescence; stronger effect = higher value; 0 = fully inhibited enzyme, 1 = untreated enzyme | activation factor at 5 µM | 96,000 tested, under 10 active | AID 1025, 2008;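 active = activation factor of at least 2 at 5 µM in the primary screen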;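 note: 0 = wells with 2.5 mM tranylcypromine and 1 = vehicle-only wells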
# Target sequence (P33261 whole entry, looked up): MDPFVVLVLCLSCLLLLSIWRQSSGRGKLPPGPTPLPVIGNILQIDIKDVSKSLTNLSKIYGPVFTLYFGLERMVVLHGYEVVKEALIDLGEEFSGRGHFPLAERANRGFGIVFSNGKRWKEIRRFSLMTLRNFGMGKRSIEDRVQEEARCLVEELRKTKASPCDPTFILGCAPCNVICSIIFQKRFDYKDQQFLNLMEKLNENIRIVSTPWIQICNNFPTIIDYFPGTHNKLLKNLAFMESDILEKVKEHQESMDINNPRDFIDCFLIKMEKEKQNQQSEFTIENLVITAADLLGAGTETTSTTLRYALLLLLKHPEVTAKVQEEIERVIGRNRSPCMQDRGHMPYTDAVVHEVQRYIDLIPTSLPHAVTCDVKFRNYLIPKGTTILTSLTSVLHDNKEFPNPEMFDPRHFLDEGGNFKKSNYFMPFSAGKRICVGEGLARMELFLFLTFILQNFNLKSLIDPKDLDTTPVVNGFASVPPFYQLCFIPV
# Cav3 T inh – Cav3.2 calcium influx blockers – cell-based, Fluo-4 calcium fluorescence, FDSS, MLSMR library, primary screen. Voltage-dependent T-type calcium channel subunit alpha-1H (Homo sapiens), O95180. Cav3.2-expressing cells; stronger effect = lower value. B-score at 10 µM. hit rate 4% among 100,000;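 active = single-dose well whose peak fluorescence ratio is a statistical outlier from its plate by either plate-standardised score or position-corrected B-score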
# CYP2C19 inh – blockers of cytochrome P450 2C19 activity – biochemical, luminescence, ADME assay, primary screen; P33261; CYP2C19 Supersomes, luciferin-H EGE luminescence, 30 min; inhibition, % at 5 µM; hit rate 21% among 96,000; AID 778, 2007;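 active = CYP2C19 inhibition above a set limit at 5 µM in the primary screen, cut at about 50% in these data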;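 note: plate controls were negative control wells for no effect and 2.5 mM tranylcypromine positive control for full effect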
# CYP2C9 inhib – blockers of cytochrome P450 2C9 activity – biochemical, luminescence, ADME assay, primary screen. hit rate 20% among 96,000. AID 777, 2007. P11712. CYP2C9 Supersomes, luciferin-H conversion. inhibition, % at 5 µM;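 active = blocking of liver enzyme CYP2C9 beyond about 50% at 5 µM, limit read from the data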
# Active calls of the source: *; x = not tested or not shown. Rows were chosen to be rich in hits. Some 27% of all compounds tested hit in one or more screens of this group.
SMILES,CYP2C9 activ,CYP2C19 act,Cav3 T inh,CYP2C19 inh,CYP2C9 inhib
Cc1cccc(NS(=O)(=O)Cc2ccccc2)n1,x,x,-0.11,x,x
CC1(c2nnc(-c3ccc(F)cc3)o2)CC(c2cccc(Cl)c2)=NO1 (stereo not drawn),x,x,-1.8,x,x
CCCOc1cc(C)c(S(=O)(=O)n2ccc(C)n2)cc1C,0.6,0.3,-3.8*,70*,37
Cc1cc(C(F)(F)F)n2nc(-c3cnn(C)c3C(F)(F)F)c(Cl)c2n1,0.3,0.5,-0.44,51*,72*
CCOCCCNS(=O)(=O)c1ccc(NC(=O)N2c3ccccc3Sc3ccccc32)cc1,0.1,0.5,-0.83,46,92*
CCCn1c(=O)c(F)cn(Cc2ccc(OC)c([N+](=O)[O-])c2)c1=O,0.7,0.7,0.5,29,26
CCn1cc(/C=N\NC(=O)c2csc3ccccc23)c(C)n1,0.9,0.9,0.77,8,10
OCCn1c(Cl)nc2ccccc21,x,x,-0.34,x,x
COC(=O)C1=C(C)N(Cc2ccccc2)C(=O)N[C@H]1CCc1ccccc1,x,x,-0.62,x,x
CCOc1cc(S(=O)(=O)N2CCOCC2)ccc1F,1.4,0.4,-1.3,57*,-41
Cc1cc(C(=O)Cn2nnc3ccccc3c2=O)c(C)n1-c1ccccc1F,1,0.5,-7*,52*,4
O=C(CCSc1nccn1Cc1ccccc1)N1CCOCC1,1.2,0.9,-0.29,15,-20
Cc1ccc(/C=N/NC(=O)CSCc2ccc(Cl)cc2)cc1,0.7,0.7,-1.4,25,28
O=c1cc(N2CCOCC2)[nH]c(=O)n1Cc1ccc(F)cc1,1,1.1,0.0029,-11,-2
O=C(O)CCCNCc1ccccc1F,1.1,1.1,0.83,-7,-7
O=C1CC(C(=O)Nc2ccc(F)c(Cl)c2)N=C(N2CCCCC2)N1 (stereo not drawn),0.9,0.9,0.42,7,10
COc1ccc(/C=C2/C(=O)N(CC3CCCO3)C(=S)N2C)c(OC)c1 (stereo not drawn),0.1,0.4,-1.8,64*,90*
CCn1c2ccccc2c2nnc(SCCCn3c(=O)[nH]c4ccccc43)nc21,0.1,0.2,-1.1,78*,88*
Cc1nn(Cc2c(F)c(F)c(F)c(F)c2F)c(C)c1NC(=O)c1c(-c2ccccc2)nn(-c2ccccc2)c1C,0.6,0.7,0.32,27,35
O=c1cc(CSc2nnc(-c3cccnc3)n2-c2ccccc2F)nc2sccn12,0.9,0.8,0.36,18,10
CC1=C(C(=O)N2CCCCC2)C(c2cccs2)C2=C(CCCC2=O)N1 (stereo not drawn),1,1,0.46,5,4
CCOc1cc(C(=O)NCc2ccncc2)cc(OCC)c1OCC,0.1,0.2,0.028,84*,92*
CC(=O)N1CCc2cc3nc(C)cc(C)c3cc21,0.9,1,x,4,7
O=C(Nc1ccc2c(c1)oc1ccc(S(=O)(=O)N3CCCC3)cc12)C1CC1,0.5,0.8,-0.67,23,53*
Cc1ccc(-n2c(CNc3ccc(F)cc3)nnc2SCC(=O)NCc2ccco2)cc1,0.4,0.7,-5.2*,35,61*
SMILES,CYP2C9 activ,CYP2C19 act,Cav3 T inh,CYP2C19 inh,CYP2C9 inhib
CCOCCOC(=O)c1ccc(-n2cncn2)nc1,0.8,0.4,-0.6,61*,18
O=C(O[C@H]1[C@H](Oc2ccccc2COC(=O)C2(O)C=CCCC2=O)O[C@H](CO)[C@@H](O)[C@@H]1O)c1ccccc1 (stereo partly drawn),x,x,-4.5*,x,x
CCC(C(=O)N1CCc2ccccc2C1)n1nc(C)n2c(cc3occc32)c1=O (stereo not drawn),0.3,0.3,0.66,68*,69*
CCNc1nc(N)c(C(=O)c2ccc(Cl)s2)s1,0.5,0.2,0.046,83*,54*
CCOc1cccc(C2C(C(=O)c3ccco3)=C(O)C(=O)N2Cc2ccncc2)c1 (stereo not drawn),0.8,1.1,-0.38,-13,22
Oc1ccc(CNCC2COc3ccccc3O2)cc1 (stereo not drawn),1,0.4,0.15,56*,1
COc1ccc(C(=O)Nc2cccc(C)c2)cc1S(=O)(=O)N1CCOCC1,0.9,0.8,1.2,23,6
N#Cc1ccc(-c2ccc3c(c2)OCO3)nc1SCC(=O)OCc1ccccc1,0.1,1.2,-4.6*,-24,92*
N#Cc1nc(COc2ccccc2Cl)oc1NCc1cccnc1,0.6,0.1,-0.068,91*,36
Cc1ccc(-c2nc3ncccc3o2)cc1NC(=O)COc1ccccc1,0.9,0.9,0.2,8,10
Cc1cccc(Cc2c(C)nc3c(C(=O)N4CCN(Cc5ccc6c(c5)OCO6)CC4)cnn3c2C)c1,0.2,0.1,-4.2,93*,76*
COC(=O)CNC(=O)CN1c2cccc3cccc(c23)S1(=O)=O,2.1*,0.9,0.17,14,-109
COc1ccc(Cl)cc1S(=O)(=O)n1nnc2ccccc21,1.1,1,0.18,-1,-9
O=C(C1CCN(S(=O)(=O)c2cccc3cccnc23)CC1)N1CC=C(c2ccccc2)CC1,1.3,0.2,x,75*,-31
Cc1ccc(-n2c(Cc3cccn3C)nnc2SCC(=O)NC2CCCCC2)cc1,0.8,0.9,-1.8,15,23
CCN1CCN(CC(=O)NC2CCCCC2)C(=O)C1=O,x,x,0.027,x,x
CCS(=O)(=O)NCC(c1cccnc1)N1CCN(c2ccc(F)cc2)CC1 (stereo not drawn),1,1,-0.18,4,3
S=c1[nH]nc(Cc2c[nH]c3ccccc23)o1,0.9,1,0.75,-3,12
Cc1cccc(NC(=O)Cn2cccc2)c1,0.8,0.8,-0.064,24,22
CC(=O)C1=C(O)C(=O)N(Cc2ccco2)C1c1ccc2c(c1)OCO2 (stereo not drawn),1.1,1,0.39,-4,-7
COc1cc2c(cc1OC)CN(S(C)(=O)=O)CC2,0.9,0.9,0.42,9,8
CC1CCN(S(=O)(=O)c2cccc(S(=O)(=O)N3CCOCC3)c2)CC1,0.8,0.8,0.05,21,25
CCCOc1cc(CN2CCCCC2)cc(C(C)=O)c1,1.2,1.2,-0.21,-17,-18
COCCN(CC(=O)Nc1ccccc1)S(=O)(=O)c1ccc(S(=O)(=O)N2CCCC2)cc1,0.3,0.9,0.52,11,73*
COC(=O)c1ccc(CSc2nc3c(cnn3-c3ccccc3)c(=O)[nH]2)o1,x,x,-0.88,x,x
CCCCCn1c(N2CCN(c3cccc(Cl)c3)CC2)nc2c1c(=O)[nH]c(=O)n2C,0,0.2,-5.4*,82*,96*
O=C(Nc1ccccc1)c1ccc(NCc2cccnc2)c(S(=O)(=O)N2CCOCC2)c1,0.4,0.5,0.94,54*,56*
